According to PubChem BioAssay (NCI):
About 79,000 compounds went through this panel and 15% of them were active in at least one assay; those are over-represented in the sample as a whole. The source made the active and inactive calls. Rule as the data show it: active = growth inhibition above about 70%; inactive = the rest.

Legend:
[1] = NCI Yeast Anticancer Drug Screen. Data for the rad50 strain (AID 155);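 also: 0% = growth of vehicle-only cultures of the same strain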; conditions: S. cerevisiae rad50 strain growth inhibition; at 50.0 µM; hits give high values
In short: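 Growth of the mutant yeast was measured after compound exposure and referenced to vehicle-treated cultures.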

[2] = NCI Yeast Anticancer Drug Screen. Data for the mec2-1 strain (AID 157); conditions: S. cerevisiae mec2-1 strain, at 50.0 µM, hits give high values
In short: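 Using mec2-1 yeast: add compound, measure growth, express inhibition versus vehicle-treated cultures.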

[3] = NCI Yeast Anticancer Drug Screen. Data for the sgs1 mgt1 strain (AID 161);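 also: 0% = growth of cultures given vehicle only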; conditions: S. cerevisiae sgs1 mgt1 strain, at 50.0 µM, hits give high values
In short: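 Growth of a repair-deficient yeast mutant was monitored after compound treatment and expressed as inhibition relative to vehicle-treated cultures.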

[4] = NCI Yeast Anticancer Drug Screen. Data for the cln2 rad14 strain (AID 165);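 also: 0% = growth equal to vehicle treated cultures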; conditions: S. cerevisiae cln2 rad14 strain, at 50.0 µM, hits give high values
In short: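 Yeast strain cln2 rad14, bearing defects in cell cycle control and DNA repair, serves as the test system; values reflect growth inhibition compared with vehicle.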

[5] = NCI Yeast Anticancer Drug Screen. Data for the bub3 strain (AID 167); conditions: S. cerevisiae bub3 mutant strain, at 50.0 µM, hits give high values
In short: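 Whole-cell yeast assay. The mutant strain was incubated with compounds, and growth inhibition was determined by comparison with vehicle-treated cells.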

[6] = NCI Yeast Anticancer Drug Screen. Data for the mlh1 rad18 strain (AID 175); conditions: S. cerevisiae mlh1 rad18 strain growth inhibition; at 50.0 µM; hits give high values
In short: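 Steps: expose repair-defective yeast to compound; measure growth; express inhibition against vehicle-treated controls.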

Measured: growth inhibition

Cc1ccc(Cl)cc1N=C=S
inactive: [1] -22% | [2] -18.8% | [3] 6% | [4] -4.6% | [5] -38.4% | [6] -11.2%

CCC(=O)N1CCN(C(=O)CC)c2ccccc21
inactive: [1] -3% | [2] -5.8% | [3] -0.25% | [4] -5.25% | [5] 0.75% | [6] 6.65%

COc1ccc(-c2nc3c(nc2-c2ccc(OC)cc2)C(N)=NS(=O)(=O)N3)cc1
inactive: [1] -18.9% | [2] -7.95% | [3] -19.9% | [4] 2.2% | [5] -17.6% | [6] -10.1%

c1ccc(C(N2CCNCC2)N2CCNCC2)cc1
inactive: [1] -2.05% | [2] 8% | [3] 10.1% | [4] -3.6% | [5] -9.3% | [6] 17%

N#Cc1ccc(OCc2nc(N)nc(N)c2-c2ccc(Cl)cc2)cc1
inactive: [1] -4.4% | [2] 5.35% | [3] -16.4% | [4] -10% | [5] 20.8% | [6] 14.8%

CN(CCc1ccccn1)/[N+]([O-])=N/O (tested in a mixture with another compound)
inactive: [1] -30.8% | [2] -36.9% | [3] 4.15% | [4] 11.2% | [5] -3.35% | [6] -4.65%

CCC(=O)OCCN(C(=O)CC)c1ccccc1
inactive: [1] 35.6% | [2] 5.75% | [3] 22.2% | [4] -2.5% | [5] -0.05% | [6] 31.4%

C=C1CC(C2CCC(C)(C)C2)OC1=O (stereo unspecified)
inactive: [1] 13.7% | [2] 8% | [3] 9.15% | [4] 17.3% | [5] 2.15% | [6] -0.8%

O=C(Nc1ccc(Cl)c(Cl)c1)OCCN1CCOCC1
active: [1] 82.3% | [2] 97.2% | [3] 94% | [5] 91.2% | [6] 92.8%
inactive: [4] 67.2%

CC12CCC3c4ccc(OC(=O)C56C=CC(=O)C5C5C=CC6CC5)cc4CCC3C1CCC2=O (stereo unspecified)
inactive: [1] 11.6% | [2] -16.8% | [3] -2.2% | [4] 16.1% | [5] -4.05% | [6] 0.05%

CCSc1ccc2c3c(cccc13)C(=O)N(CCc1ccccn1)C2=O
inactive: [1] -0.6% | [2] -14.1% | [3] 11.8% | [4] 2.25% | [5] 6.2% | [6] 2.8%

CC(=O)CCC(CC(=O)O)C(C)C (stereo unspecified)
inactive: [1] 12% | [2] 0.05% | [3] 14.9% | [4] -9% | [5] 4.8% | [6] 24.1%

NCC1OC(OC2C(CO)OC(OC3C(O)C(N)CC(N)C3OC3OC(CO)C(O)C(O)C3N)C2O)C(N)C(O)C1O (stereo unspecified)
inactive: [1] 33.8% | [2] -18.1% | [3] 1.85% | [4] 1.4% | [5] 27.6% | [6] 33.7%

CCN(CC)CC(O)Cn1cnc2c(SC)ncnc21 (stereo unspecified)
inactive: [1] -0.75% | [2] 0.6% | [3] -2.95% | [4] 5.5% | [5] 4.5% | [6] -1.9%

CCOC(=O)C(=[N+]=[N-])C(O)C1OC(c2ccccc2)OCC1O (stereo unspecified)
inactive: [1] 12.8% | [2] 18.1% | [3] 18.9% | [4] 22.1% | [5] 9.15% | [6] 24.7%

CCCCn1cccc1
inactive: [1] 33.2% | [2] 10.2% | [3] 9.3% | [4] 15% | [5] 26.8% | [6] 26.4%

CC1(C)C2CCC1(CC(=O)O)C(O)C2=O (stereo unspecified)
inactive: [1] -13.3% | [2] -23.2% | [3] -14.6% | [4] -12.6% | [5] -4.6% | [6] -5.45%

Cc1nc2c(c(=O)[nH]1)S/C(=C(/C#N)c1nc3ccccc3[nH]1)N2c1ccccc1
inactive: [1] -39.8% | [2] -29% | [3] -42.4% | [4] -22% | [5] -40.8% | [6] -47.9%

CCOP(=O)(CCCCCCP(=O)(OCC)OCC)OCC
inactive: [1] 30.4% | [2] 18.4% | [3] -0.2% | [4] -31.1% | [5] 8.45% | [6] 32.9%

CCOC(=O)C(=CNc1cc(OC)cc2cccnc12)C(=O)OCC
inactive: [1] -12.8% | [2] 4.1% | [3] 0.15% | [4] 18.8% | [5] 16.1% | [6] -11.4%

OC(c1ccncc1)(c1ccc(Cl)cc1)c1cccs1 (stereo unspecified)
inactive: [1] 6.35% | [2] 11.2% | [3] 6.95% | [4] -5.2% | [5] 21.4% | [6] 7.7%

CN(C)C(=O)Nc1cccc2nsnc12
inactive: [1] 12.4% | [2] -2.75% | [3] 11% | [4] -50.5% | [5] -5.95% | [6] 29.6%

FC1(F)SC2CCCCCCCCCCC2C1(F)F (stereo unspecified)
inactive: [1] -42.6% | [2] -15.3% | [3] -20.4% | [4] -18.7% | [5] 29.1% | [6] 2.05%

O=C1c2ccccc2C(=O)N1CN1CCC(CCCC2CCN(CN3C(=O)c4ccccc4C3=O)CC2)CC1
inactive: [1] -58.5% | [2] -34.2% | [3] -36.3% | [4] -11.1% | [5] -48.1% | [6] -44.8%

CC(C)(C)c1ccc(OCCOCCOc2ccc(C(C)(C)C)cc2S(N)(=O)=O)c(S(N)(=O)=O)c1
inactive: [1] 0.35% | [2] -23.3% | [3] -19.8% | [4] 9.7% | [5] -3.5% | [6] -6.35%

C[N+]1(Cc2ccccc2)CCC(=O)CC1
inactive: [1] 4.05% | [2] -12.9% | [3] -7.1% | [4] -13.1% | [5] 10.9% | [6] -13.8%

O=c1c(Cc2ccccc2)c(O)cc2n1CCC2
inactive: [1] -14.5% | [2] -14.4% | [3] -10.7% | [4] 8.75% | [5] -5.25% | [6] -10.9%

CCOC(=O)c1ccc(OCC)cc1O
inactive: [1] 2.25% | [2] -8% | [3] 0.6% | [4] -17.6% | [5] -30.4% | [6] -15.8%

Cc1cccc(Cl)c1N=Nc1c(C)nn(C(N)=S)c1C
inactive: [1] 29.8% | [2] 8.75% | [3] 38% | [4] -33% | [5] -0.55% | [6] 17.1%

O=C1NC2OC(CO)C(O)C(O1)C2O (stereo unspecified)
inactive: [1] -9.7% | [2] 19.4% | [3] -24.9% | [4] -5% | [5] -28.8% | [6] -25%

NC1=NC=N/C(=N\c2ccccn2)C1N (stereo unspecified)
inactive: [1] -13.3% | [2] -9.95% | [3] -5.4% | [4] -32.2% | [5] -11.2% | [6] -8.6%

O=Cc1ccc2ccocc1-2
inactive: [1] 9.15% | [2] 14.8% | [3] -27.6% | [4] -11.8% | [5] -20.7% | [6] -41.2%

O=CN(Cc1ccccc1)Cc1ccccc1
inactive: [1] 5.15% | [2] 8.2% | [3] 3.65% | [4] 0.95% | [5] -3.8% | [6] -12.6%

O=C(O)c1cc(CC2Cc3cc4c(cc3C2=O)CCC4)cc2c1CCC2 (stereo unspecified)
inactive: [1] -27.4% | [2] -30.1% | [3] -21.6% | [4] 6.05% | [5] -18.8% | [6] -21.8%

Cc1cc(C)nc(C)c1
inactive: [1] -22.2% | [2] -15.1% | [3] -14.2% | [4] -11.1% | [5] -3.4% | [6] 23.9%

CC1(C)C(C(=O)/C=C2\Nc3ccccc3C2(C)C)=Nc2ccccc21
inactive: [1] -19.5% | [2] -5.65% | [3] -2.05% | [4] -26.7% | [5] -29.4% | [6] -7.85%

Cc1cc(-n2nnc(C(=O)O)c2-c2ccccc2)c2ccc(Cl)cc2n1
inactive: [1] -19.1% | [2] -4.35% | [3] -12.1% | [4] -35% | [5] -8.9% | [6] 4.1%

CCOC(=O)C(=O)N1Cc2cc3c(cc2C2CC(O)C(O)CC21)OCO3 (stereo unspecified)
inactive: [1] -8.2% | [2] -3.9% | [3] -1.1% | [4] 6.05% | [5] 2.85% | [6] 5.85%

C(=N/OCc1ccccc1)/c1ccncc1
inactive: [1] 45% | [2] 27.6% | [3] 45.7% | [4] 30.2% | [5] 47.4% | [6] 46.9%

CN1CCN(C)c2nc3ccccc3nc21
inactive: [1] 0.2% | [2] 3% | [3] 1.8% | [4] -12.1% | [5] -6.85% | [6] -7.05%

Cc1ccc(S(=O)(=O)N/N=C2/CCCOC2)cc1
inactive: [1] 16.1% | [2] 4.15% | [3] 59.6% | [4] 32.5% | [5] 24.2% | [6] 38%
